Screening data from PubChem BioAssay.
HEK293 tox: Cytotoxic Profiling in HEK 293 Cell Line of Diverse Libraries Using Quantitative High-Throughput Screening | Potency, µM (doses to about 115 µM), for inactives: at the top dose activity change, negative = cytotoxicity, usual class: inhibitors | actives 6.6% (n = 94,000) | HEK 293 viability, ATP luminescence (CellTiter-Glo), 48-72 h; further: nearly all actives have a fitted effect of over 60% in size
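ATP-coupled CellTiter-Glo luminescence served as viability read-out, recorded 10 min after reagent addition at room temperature. HEK 293 cells, 250 cells/well, had been incubated with pintool-transferred compound for 48 or 72 hr at 37 degree Celsius.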
GPT2 inhibitor: Primary qHTS assay for inhibitors of Glutamate pyruvate transaminase 2 (GPT2) | Potency, µM (top dose mostly 57.7 µM), for the others: top-dose activity change, negative = inhibition, most hits filed as inhibitors | Alanine aminotransferase 2 (Homo sapiens), Q8TD30 | Recombinant GPT2, coupled pyruvate oxidase/HRP Amplex Red fluorescence | actives 0.25% (n = 100,000) | AID 1671188, 2021; further: nearly all actives have a fitted effect of over 60% in size
Target sequence (Q8TD30 whole entry, looked up): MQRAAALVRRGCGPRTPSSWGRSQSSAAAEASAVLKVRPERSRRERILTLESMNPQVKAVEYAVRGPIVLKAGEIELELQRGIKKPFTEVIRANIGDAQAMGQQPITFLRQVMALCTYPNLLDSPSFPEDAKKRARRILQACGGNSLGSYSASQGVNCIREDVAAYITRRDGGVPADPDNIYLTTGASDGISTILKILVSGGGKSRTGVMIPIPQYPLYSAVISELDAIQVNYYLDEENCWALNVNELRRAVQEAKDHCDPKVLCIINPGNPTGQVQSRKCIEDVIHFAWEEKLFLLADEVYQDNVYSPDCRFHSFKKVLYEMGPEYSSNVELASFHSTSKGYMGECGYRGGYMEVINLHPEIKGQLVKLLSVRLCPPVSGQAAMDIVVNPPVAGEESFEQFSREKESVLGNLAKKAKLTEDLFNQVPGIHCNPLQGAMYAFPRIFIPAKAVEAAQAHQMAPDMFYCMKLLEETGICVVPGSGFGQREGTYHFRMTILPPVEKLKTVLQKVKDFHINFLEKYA
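Fluorescence of coupled pyruvate oxidase/HRP/Amplex Red system (50uM Amplex, 30 min, dark) reports pyruvate formed by GPT2. Enzyme reaction: 10ng/uL GPT2, 2mM L-alanine, 250uM a-KG, 30 min room temperature, pH 7.5; 50uM AOA control.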
Luciferase inh: Firefly luciferase inhibition profiling of diverse chemical library using quantitative high-throughput screening | actives 2.5% (n = 76,000) | Potency, µM (doses to about 115 µM), hits mostly inhibitors | purified P. pyralis luciferase, luminescence, biochemical; further: nearly all actives have a fitted effect of over 65% in size
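Purified P. pyralis luciferase (10nM final) in 50mM Tris acetate pH 7.5, 10mM Mg acetate, 0.01% Tween-20, 0.05% BSA with 10uM D-luciferin and 10uM ATP. Compounds titrated qHTS. Luminescence imaged on CCD.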
hNpr1 antagonist: Natriuretic polypeptide receptor (hNpr1) antagonism - Primary qHTS | AID 1347048, 2019 | Potency, µM (highest dose often 46.3 µM), inactives show top-dose activity change, negative = inhibition, hits mostly inhibitors | actives 1.6% (n = 76,000) | HEK293 hNpr1 GloSensor cGMP, ANP-stimulated luminescence | Atrial natriuretic peptide receptor 1 (Homo sapiens), P16066; calls by dose curve; further: nearly all actives have a fitted effect of over 60% in size
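Compound pre-incubated 30 min at room temperature on GloSensor-loaded HEK293 cells stably carrying hNpr1 and the pGS-40F cGMP biosensor. Stimulation uses hNppA at 0.1 nM final; luminescence is taken at baseline and 20 min post-agonist.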
3T3 cytotox: Cytotoxic Profiling in NIH 3T3 Cell Line of Diverse Libraries Using Quantitative High-Throughput Screening; AID 1345082, 2018; NIH 3T3 viability, CellTiter-Glo ATP luminescence, 48-72 h; actives 4.3% (n = 94,000); Potency, µM (doses to about 96.7 µM), without a hit: top-dose activity change, negative = cytotoxicity, most hits filed as inhibitors; further: nearly all actives have a fitted effect of over 55% in size
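ATP-dependent luminescence (CellTiter-Glo) served as the viability signal for NIH 3T3 cells treated with compound for 48 or 72 hr at 37 °C.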
The depositor's hits bear a star; [ ] = another dose, or the depositor's remark. The list is not random: actives were taken first. Their share in the collection is about 10%. Unless noted, the call rests on the fitted dose curve; in most records, active means well fitted curve in the direction sought with a large enough effect; inconclusive means small, poorly fitted or top-dose-only effect, or another doubt; inactive means no such curve, though single readings can be large; an effect the other way counts as inactive or inconclusive. On the % scale 0 is the no-effect control and ±100 the full control effect; potency means the concentration at half of the fitted maximal effect.

`C[C@@H]1CN(c2ccc(C(=O)N3CCC(N4CCOCC4)CC3)cn2)C[C@H](C)O1` gave HEK293 tox -28%, GPT2 inhibitor 0%, Luciferase inh inactive, hNpr1 antagonist 4% and 3T3 cytotox -9%.
COc1ccc(Cn2ccn3nc4c(c3c2=O)CCCC4)cc1F was read as HEK293 tox 40µM*, GPT2 inhibitor inactive, Luciferase inh inactive, hNpr1 antagonist 2% and 3T3 cytotox inconclusive.
COc1cccc(-c2cn3cc(C(=O)NCCc4ccc(Cl)cc4)nc3s2)c1 was read as HEK293 tox 32µM*, GPT2 inhibitor inactive and 3T3 cytotox -13%.
For O=C(Nc1cccc(C(F)(F)F)c1)c1cnc2c(c1)N(C(=O)Cc1cccc(C(F)(F)F)c1)CCC2 the results were HEK293 tox 25µM*, GPT2 inhibitor inconclusive, Luciferase inh inactive, hNpr1 antagonist -24% and 3T3 cytotox inconclusive.
Cc1cc(C)c(CNC(=O)c2cc(-c3ccc(CO)cc3)cc3c2OCCN3C)c(=O)[nH]1 was read as HEK293 tox 89µM*, GPT2 inhibitor inactive, Luciferase inh inactive, hNpr1 antagonist 0%[70.6 µM] and 3T3 cytotox 13µM*.
For Cc1cnn(CCC(=O)N2CCC3(CC2)CN(Cc2ccccc2)CC3CO)c1 (centres undefined) the results were HEK293 tox inconclusive, GPT2 inhibitor inactive, Luciferase inh inactive, hNpr1 antagonist 1% and 3T3 cytotox -8%.
`Cc1noc(C)c1-c1cc2cc(C(C)C)oc2c(N(C)CCN(C)C)n1` gave HEK293 tox 35µM*, GPT2 inhibitor inconclusive, Luciferase inh inactive, hNpr1 antagonist -2%[70.6 µM] and 3T3 cytotox 25µM*.
For O=C(NCc1ccncc1)C1CN(S(=O)(=O)c2ccc(F)cc2)CC12CCOCC2 (centres undefined) the results were HEK293 tox -2%, GPT2 inhibitor -11%, Luciferase inh inactive, hNpr1 antagonist 6% and 3T3 cytotox -24%.
For Cn1ccc(NC(=O)[C@@H]2C[C@H](c3ccc(F)cc3)N(Cc3ccccc3Cl)C2)n1 the results were HEK293 tox 50µM*, GPT2 inhibitor -16%[88.5 µM], Luciferase inh inactive, hNpr1 antagonist inconclusive and 3T3 cytotox inconclusive.
`CN(C)c1cccc(C(=O)N2CCC3(CC2)NC(=O)N(c2ccccc2)N3)c1` gave HEK293 tox inconclusive, GPT2 inhibitor inconclusive, Luciferase inh inconclusive, hNpr1 antagonist 17% and 3T3 cytotox inconclusive.
For Cn1ncc2c(C(=O)NCCc3c[nH]c4ccccc34)cc(-c3ccc(C(F)(F)F)cc3)nc21 the results were HEK293 tox inconclusive and 3T3 cytotox 40µM*.
Cc1ccccc1CNC[C@H]1Cn2c(-c3ccccc3)cnc2CO1 was read as HEK293 tox 112µM*, GPT2 inhibitor 4%[88.5 µM], Luciferase inh inactive, hNpr1 antagonist -5%[70.6 µM] and 3T3 cytotox inconclusive.
O=C(O)CCn1ncc2cc(OC3CCN(C(=O)Oc4ccccc4)CC3)ccc21 was read as HEK293 tox -19%[172 µM], GPT2 inhibitor -15%[88.5 µM], Luciferase inh inactive, hNpr1 antagonist 2%[70.6 µM] and 3T3 cytotox inconclusive.
Screening O=C1CCC2(C(=O)NCCN3CCOCC3)CCCC=C2N1C1CCCC1 (centres undefined) returned HEK293 tox 1%, GPT2 inhibitor -22%, Luciferase inh inconclusive, hNpr1 antagonist -2% and 3T3 cytotox -12%.
Screening O=C(OCc1ccccc1O[C@@H]1O[C@H](CO)[C@@H](O)[C@H](O)[C@H]1O)C1(O)C=CCCC1O (some centres undefined) returned GPT2 inhibitor 1%[27.3 µM].
For CC1=C[C@@H](CN2CCCCC2)[C@H](C(C)C)C[C@H]1Cc1nnc(-c2cncn2C)o1 the results were HEK293 tox 100µM*, GPT2 inhibitor inactive, Luciferase inh inactive, hNpr1 antagonist 2%[70.6 µM] and 3T3 cytotox inconclusive.
Screening O=C(O)c1ccnc(-c2ccnc(NCC(O)c3ccccc3Cl)n2)c1 (centres undefined) returned HEK293 tox inactive, GPT2 inhibitor -3%, Luciferase inh 32µM*, hNpr1 antagonist 2% and 3T3 cytotox inactive.
CCOC(=O)C1(Cc2ccccc2C)CCCN(C(=O)c2csc(C)n2)C1 (centres undefined) was read as HEK293 tox -17%, GPT2 inhibitor 3%, Luciferase inh 40µM*, hNpr1 antagonist -2% and 3T3 cytotox 0%.
Screening Cn1cc(CN2CCCC2c2ccccn2)c(-c2ccc(Oc3ccccc3)cc2)n1 (centres undefined) returned HEK293 tox inconclusive, GPT2 inhibitor -3%, Luciferase inh inactive, hNpr1 antagonist -5% and 3T3 cytotox inconclusive.
CNC(=O)[C@@H]1C[C@@H](O)CN1C1CCN(C(=O)CCc2ccccc2)CC1 was read as HEK293 tox -3%, GPT2 inhibitor inactive, Luciferase inh inactive, hNpr1 antagonist 0% and 3T3 cytotox -3%.
`Cc1nn2c(c1-c1ccccc1C(C)C)N(C(=O)Cc1ccc(O)cc1)CCC2` gave HEK293 tox inconclusive, GPT2 inhibitor 4%[88.5 µM], Luciferase inh inactive, hNpr1 antagonist -2%[70.6 µM] and 3T3 cytotox inconclusive.
For Cn1cc(CN[C@H]2[C@H](O)[C@H](O)C[C@@H]2c2cccnc2)c2ccccc21 the results were HEK293 tox 100µM*, GPT2 inhibitor inconclusive, Luciferase inh inactive, hNpr1 antagonist 1%[70.6 µM] and 3T3 cytotox inconclusive.
`CC1=C[C@@H](CN2CCC(CO)CC2)[C@H](C(C)C)C[C@H]1Cc1nnc(-c2cccnc2)o1` gave HEK293 tox inconclusive, GPT2 inhibitor inactive, Luciferase inh inactive, hNpr1 antagonist 2%[70.6 µM] and 3T3 cytotox -30%[174 µM].
`COCCCNC(=O)N1CCCCCCNC(=O)[C@@H]2C[C@@H](c3nc(-c4cccnc4)no3)C[C@@H]21` gave HEK293 tox inactive, GPT2 inhibitor inactive, Luciferase inh inactive, hNpr1 antagonist 1% and 3T3 cytotox -4%.
`O=C(N[C@H]1[C@H](O)[C@H](O)C[C@@H]1c1cccnc1)C1CCC1` gave HEK293 tox -2%[230 µM], GPT2 inhibitor -10%[88.5 µM], Luciferase inh inactive, hNpr1 antagonist 8%[70.6 µM] and 3T3 cytotox 1%[230 µM].
For O=C(Cc1ccc(F)cc1)NCCNC(=O)c1cccc(-c2ccc(C(F)(F)F)cc2)c1 the results were HEK293 tox 28µM*, GPT2 inhibitor -9% and 3T3 cytotox -27%.
`COc1ccc(N2CCN(C3CCCN(CC=C(C)C)C3)CC2)cc1` (centres undefined) gave HEK293 tox -7%, GPT2 inhibitor inconclusive, Luciferase inh inactive, hNpr1 antagonist -9% and 3T3 cytotox -16%.
`Cc1ccc(N2CCC(NC(=O)Cc3cccc(F)c3)C2=O)cc1` (centres undefined) gave HEK293 tox 25µM*, GPT2 inhibitor inactive, Luciferase inh inactive, hNpr1 antagonist 7% and 3T3 cytotox 32µM*.
